ABHD5 PLIN5 PPI = blocks binding of human ABHD5 to perilipin-5; Q00G26+Q8WTS1; hit rate 0.78% among 360,000; inhibition, % at 4 µM; Split G. princeps luciferase complementation, luminescence, 4 h;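 active = inhibition above the mean inhibition across every tested compound plus 3 SD, cut at about 22% in these data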
UHRF1 MBD2 ctr = human UHRF1 methylated DNA binding inhibitors; inhibition, % at 4.4 µM; Q96T88; hit rate 0.75% among 370,000; UHRF1 binding to methylated oligo, TR-FRET; in the data active = inhibition above about 21%;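 note: UHRF1 SRA domain binding a hemimethylated CpG hairpin DNA probe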
rCAG RNA binder = r(CAG) repeat RNA binding; hit rate 1.3% among 370,000; AID 651821; TO-PRO-1 dye displacement fluorescence; inhibition, % at 3 µM;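 active = inhibition above the plate cutoff, the mean of all test compounds on that plate plus 3 SD, cut at about 35% in these data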;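 note: higher means more dye released from RNA so lower well fluorescence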
MBD2 DNA inh = MBD2-methylated oligo binding inhibition; hit rate 0.31% among 370,000; AID 686964; inhibition, % at 4.4 µM; TR-FRET, MBD2 binding to methylated oligonucleotide; in the data active = inhibition above about 13%
LEDGF integ inh = blocks HIV-1 LEDGF/p75-dependent DNA integration; TR-FRET IN-LEDGF/p75 DNA integration, Eu/Cy5; inhibition, % at 3.7 µM; hit rate 0.64% among 370,000;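 active = inhibition above the screen-wide mean plus 3 SD, cut at about 13% in these data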;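 note: signal is the Cy5 over europium emission ratio at 671 and 618 nm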
PRMT1 inh = blocks human protein arginine methyltransferase 1 | hit rate 1.3% among 370,000 | recombinant PRMT1, activity-based probe fluorescence polarization | AID 652257 | inhibition, % at 2.79 µM;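 active = inhibition above about 21% made by adding two undisclosed values, limit read from the data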
Of the large screens only hits and unclear results are named; the others gave an inactive call. Hits are enriched below; roughly 4.1% of the tested compounds scored in any of these assays.

Cc1ccc(Nc2ccc(C(=O)O)cc2N)cc1	PRMT1 inh 24 (no result: ABHD5 PLIN5 PPI)
Cc1ccc(C(=O)CC(C(=O)O)n2cccn2)cc1 (configuration not stated)	none
CC(C)c1ccc(S(=O)(=O)/N=C2\C=C(NS(=O)(=O)c3ccccc3)C(=O)c3ccccc32)cc1	rCAG RNA binder 68, LEDGF integ inh 25
CSc1ccccc1C(=O)Nc1cccc(C(C)O)c1 (configuration not stated)	UHRF1 MBD2 ctr 21
COC(=O)[C@]12C[C@H](CC(=O)NCc3ccc(OC)c(OC)c3)C(=O)N(Cc3cccc4ccccc34)C1=C[C@H](COCc1ccccc1)O[C@@H]2C	none (no result: ABHD5 PLIN5 PPI)
CCC(=O)c1ccc(OCc2ccccc2)c(OC)c1	none
Cc1cc(C(=O)O)ccc1-c1ccc(/C=C2\SC(=O)N(CC(=O)Nc3ccc4c(c3)OCO4)C2=O)o1	UHRF1 MBD2 ctr 24
COc1ccc(-[n+]2c(C)cc(/C=C3\Sc4ccccc4N3C)cc2C)cc1	PRMT1 inh 24
C[C@@H]1CN([C@H](C)CO)S(=O)(=O)c2ccc(Br)cc2O[C@H]1CN(C)C(=O)Nc1ccccc1	UHRF1 MBD2 ctr 21.1
Cc1nn(-c2ccc(Cl)cc2)c(Cl)c1/C=N/NC(=O)c1ccc(NS(=O)(=O)c2cccs2)cc1	rCAG RNA binder 62
O=C(c1ccc(S(=O)(=O)N2CCCC2)cc1)N1CCCCC1	none
CC(OC(=O)c1ccc(S(C)(=O)=O)c([N+](=O)[O-])c1)C(=O)NC1C2CC3CC(C2)CC1C3 (configuration not stated)	ABHD5 PLIN5 PPI 23
CCN1CCN(Cc2c(O)ccc3c2O/C(=C\c2ccccc2)C3=O)CC1	none
CC(=O)C1(C(=O)NC2CCCC2)CC(c2ccccc2C(F)(F)F)=NO1 (configuration not stated)	none (no result: ABHD5 PLIN5 PPI)
COc1ccc(CNc2c(C(=O)O)cnc3c2cnn3C)cc1	none
O=C(CC1C(=O)NCCN1Cc1ccoc1)NCCCn1ncc2ccccc21 (configuration not stated)	ABHD5 PLIN5 PPI 33.4
CC[C@@]1(c2cccc(Cl)c2)C(=O)N(C(=O)OC(C)C)N1C(=O)OC(C)C	none (no result: ABHD5 PLIN5 PPI)
CCOC(=O)c1ccc(NC(=O)Cn2ncc(Cl)c(Cl)c2=O)cc1	PRMT1 inh 24.5
COc1ccc(S(=O)(=O)Cc2ccc(C(=O)NCc3ccccn3)o2)cc1	none
C(=N\Nc1nc(-c2ccccc2)cs1)/c1ccco1	PRMT1 inh 24
Nc1ccn([C@@H]2O[C@H](C(=O)N[C@H](Cc3ccccc3)C(=O)NCC(F)(F)F)[C@@H](O)[C@H]2O)c(=O)n1	none (no result: ABHD5 PLIN5 PPI)
COc1ccc(OC)c(S(=O)(=O)Nc2cccc3ccccc23)c1	none
Cc1ccc(S(=O)(=O)NCC2CCN(C(=O)C(=O)c3cccs3)CC2)cc1	none (no result: ABHD5 PLIN5 PPI)
Cc1cc(C(=O)OCC(=O)N2CCC(C)CC2)c2ccccc2n1	LEDGF integ inh 34.9
C[C@@H]1[C@@H](c2ccccc2)OC(O)([C@H](Cc2ccccc2)NC(=O)OC(C)(C)C)CN1C (some centres not stated)	none (no result: ABHD5 PLIN5 PPI, rCAG RNA binder)
CCCCC(=O)NC(c1ccc(Cl)cc1)c1ccc2cccnc2c1O (configuration not stated)	ABHD5 PLIN5 PPI 22
CC(=O)c1ccc(NC(=S)NC(=O)/C=C/c2ccco2)cc1	none
CN(C)c1ncnc2c1ncn2[C@H]1CN(Cc2ccc(F)cc2)C[C@@H](CO)O1	none
COC1=C[C@H](C(=O)NCc2ccccn2)[C@H](C)[C@@H](c2ccccc2)CC1=O	none (no result: ABHD5 PLIN5 PPI)
CCOc1ccc(CCNC(=O)Nc2ccccc2C)cc1OCC	UHRF1 MBD2 ctr 21
CCC(=O)N(CCC(Cc1ccccc1)c1ccc2c(c1)OCO2)Cc1ccccc1F (configuration not stated)	UHRF1 MBD2 ctr 25
O=C(NCc1ccccc1)C(c1cc2ccccc2o1)n1c(=O)c(-c2ccccc2)nc2ccccc21 (configuration not stated)	none
CC(C)C[C@@H](CN)NC(=O)c1nc[nH]c1C(=O)N[C@@H](Cc1c[nH]c2ccccc12)C(=O)CNC[C@H](C)NC(=O)c1nc[nH]c1C(=O)N[C@@H](C)C(=O)O	UHRF1 MBD2 ctr 24
COC(=O)C1CN(Cc2ccccc2)CCS(=O)(=O)N1Cc1ccc(Cl)cc1 (configuration not stated)	none (no result: ABHD5 PLIN5 PPI)
O=C1CCC[C@H]2[C@@H](Cc3ccccc3)[C@@H](O)CC[C@]23CCCN13	none (no result: ABHD5 PLIN5 PPI, rCAG RNA binder)
COc1cccc2c1[C@H](/C=C/c1ccccc1)[C@@H]([C@H](O)COC(C)=O)OC2	none (no result: ABHD5 PLIN5 PPI)
Cc1ccc(S(=O)(=O)NC(CCCNC(=O)OCc2ccccc2)C(=O)O)cc1 (configuration not stated)	none (no result: ABHD5 PLIN5 PPI)
COc1cc(C)c(C(=O)Oc2cc(C)c(C(=O)O)c(O)c2)c(O)c1	rCAG RNA binder 35
CCOC(=O)c1ccc(NC(=O)CSc2nc(C)cc(=O)[nH]2)cc1	none (no result: UHRF1 MBD2 ctr, rCAG RNA binder, MBD2 DNA inh, LEDGF integ inh, PRMT1 inh)
O=C(CCSCCC(=O)NCc1ccco1)NCc1ccco1	PRMT1 inh 24.1 (no result: ABHD5 PLIN5 PPI)
CCCOc1ccc(/C=C/C(=O)O)cc1OC	none
O=C(C[n+]1cc(-c2ccc(Cl)c(Cl)c2)n2c1CCC2)N1c2ccccc2Sc2ccccc21	ABHD5 PLIN5 PPI 34
O=C(c1ccc(O)cc1)c1ccc(O)cc1O	none
Cc1ccc(S(=O)(=O)N(C)C)cc1NC(=O)COC(=O)/C=C/c1ccc(F)cc1	UHRF1 MBD2 ctr 35
Cc1cc(C)c(S(=O)(=O)/N=C2/C=C(Sc3ncn[nH]3)C(=O)c3ccccc32)cc1C	rCAG RNA binder 56, LEDGF integ inh 42, PRMT1 inh 81
O=C(CC1C(=O)NCCN1C(=O)Nc1ccccc1)Nc1cc(Cl)cc(Cl)c1 (configuration not stated)	none
CCC(=O)c1ccc(OCc2ccc(C(=O)c3ccccc3)cc2)cc1	UHRF1 MBD2 ctr 22.5
N#Cc1c(-c2ccco2)nc(SCc2ccc(F)cc2)[nH]c1=O	rCAG RNA binder 50
Cc1cccc(NC(=O)C2CCCN2S(=O)(=O)c2cccnc2)c1C (configuration not stated)	none (no result: ABHD5 PLIN5 PPI)
COC(=O)c1c(-c2ccc(OC)cc2)c2c(c3c4cc(OC)ccc4n(S(=O)(=O)c4ccc(C)cc4)c13)C(=O)N(C)C2	none (no result: ABHD5 PLIN5 PPI)
S=C(SCc1nc(-c2ccc(Cl)cc2)no1)N1CCSCC1	none (no result: ABHD5 PLIN5 PPI)
O=S(=O)(c1ccc2nc(N3CCN(c4ccccc4)CC3)ccc2c1)N1CCCCC1	UHRF1 MBD2 ctr 22
C[C@H](CCC(=O)N(c1ccccc1)c1ccccc1)CC1CCCCC1	none (no result: ABHD5 PLIN5 PPI)
Cc1ccc2c(Cl)cc(Cl)c(OCC(=O)NCCc3ccccn3)c2n1	none
CC(C)(C)c1cc[n+](-c2[nH]c(=O)sc2/C=N/NC([S-])=Nc2ccccc2)cc1	PRMT1 inh 116
Cn1nc(-c2ccc(Cl)cc2)cc1NC(=O)Nc1ccccc1	none

Assay outcomes deposited in PubChem by The Scripps Research Institute Molecular Screening Center.
